Source: PubChem
Only some compounds are listed: those with a hit (about 4.8% of all), similar ones and a draw of the others.
HepG2 tox: qHTS for Inhibitors of TGF-b: Cytotox Counterscreen; Potency, µM (series often up to 46.1 µM), for the others: top-dose activity change, negative = cytotoxicity, usual class: cytotoxic; HepG2 CAGA-GFP viability, ATP luminescence, 18 h; AID 588856, 2011; 0.76% of 410,000 active; note: potency is the fitted concentration of half-maximal effect
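HepG2 CAGA-GFP cells (1000/well, DMEM with 1% FBS) received compound, then TGF-beta at 500 pg/mL final, and were incubated 18 hours at 37 degrees C. Viability was read by CellTiter-Glo luminescence. Media-only wells were set as complete cell-killing and DMSO as no toxicity.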
DRD3 antagonist: qHTS of D3 Dopamine Receptor Antagonist: qHTS | D(3) dopamine receptor (Homo sapiens), P35462 | D3R cells, DiscoveRx beta-arrestin luminescence, antagonist mode; hits give low values | max response, negative = inhibition, % | 2.5% of 360,000 active | AID 652054, 2013; in the data active = max response below about -50%; inconclusive = no clear call, values can overlap the other calls; note: % is set by controls: 0 for no effect and ±100 for the full control effect
Target sequence (P35462 whole entry, looked up): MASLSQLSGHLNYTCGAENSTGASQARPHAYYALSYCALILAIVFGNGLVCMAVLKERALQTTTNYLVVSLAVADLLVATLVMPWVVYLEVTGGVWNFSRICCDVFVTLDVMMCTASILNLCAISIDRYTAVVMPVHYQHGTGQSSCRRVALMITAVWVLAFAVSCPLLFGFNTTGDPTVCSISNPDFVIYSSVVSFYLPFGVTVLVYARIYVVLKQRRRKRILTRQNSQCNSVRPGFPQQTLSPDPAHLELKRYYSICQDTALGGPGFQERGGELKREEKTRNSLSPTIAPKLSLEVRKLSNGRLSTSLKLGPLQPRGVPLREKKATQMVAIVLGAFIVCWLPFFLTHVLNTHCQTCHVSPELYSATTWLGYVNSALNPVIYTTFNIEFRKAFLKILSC
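Cells plated overnight at 1500 cells/well, then exposed to library compounds with dopamine controls for 90 minutes at 37 degrees C. DiscoveRx reagent added for 30–60 minutes at room temperature; luminescence read, quantitative HTS format.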
TGFb SMAD3 inh: qHTS for Inhibitors of TGF-b; HepG2 CAGA-GFP TGF-b/SMAD3 reporter, GFP fluorescence, 18 h; TGF-beta stimulated, 500 pg/mL final; Potency, µM (highest dose often 46.1 µM), for the others: at the highest dose activity, negative = inhibition, usual class: inhibitors; AID 588855, 2011; 1.2% of 410,000 active; note: potency is the fitted concentration of half-maximal effect; % is set by controls: 0 for no effect and ±100 for the full control effect; nearly all actives have a fitted effect of over 65% in size
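Read-out: total well GFP (ex488/em500-530) summed from mean per-cell fluorescence. Cells: HEPG2 CAGA-GFP, 1% FBS DMEM, 18 h at 37 degrees C with 500 pg/mL final TGF-beta. Unstimulated wells served as the full-inhibition control; stimulated DMSO wells = 0%.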
ATXN2 expr inh: Primary qHTS for Inhibitors of ATXN expression; Potency, µM (top dose mostly 57 µM), without a hit: at the top dose activity change, negative = inhibition, hits mostly inhibitors; HEK-293 ATXN2-luciferase reporter, luminescence, 24 h; 0.72% of 360,000 active; AID 1745845, 2022; note: potency is the fitted concentration of half-maximal effect; % is set by controls: 0 for no effect and ±100 for the full control effect; nearly all actives have a fitted effect of over 55% in size
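qHTS (up to 57 uM final) was run with 24 h compound exposure of reporter cells at 37 °C. Each well was multiplexed: SteadyGlo luminescence measured ATXN2-luciferase expression after a fluorogenic Gly-Phe-AFC viability readout (25 uM final).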
S2 tox: Viability Counterscreen for Primary qHTS for Inhibitors of ATXN expression. AID 651635, 2014. 0.49% of 400,000 active. S2 cells (HEK-293 line with an ATXN2-luciferase reporter) viability, CellTiter-Fluor protease fluorescence, 24 h. Potency, µM (titrated, usually from 56.7 µM), hits mostly cytotoxic; note: potency is the fitted concentration of half-maximal effect; nearly all actives have a fitted effect of over 40% in size
D3 ag: qHTS of D3 Dopamine Receptor Agonist: qHTS. D3R DiscoveRx beta-arrestin cells, luminescence, 90 min. max activation, %. 0.58% of 410,000 active. AID 652048, 2013; in the data active = max activation above about 30%; note: 0% is about no effect
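Agonist-mode cell screen: cells plated at 1500/well and incubated overnight at 37 °C, then exposed to library compounds for 90 min at 37 °C. Detection reagent was added for 30–60 min at room temperature, and luminescence was read.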
* hit, by the source's call; i = inactive; ? = inconclusive; nt = no result given; ! = not confirmed by another sample. Unless noted, calls come from the whole dose curve; as a rule, active = well fitted curve in the direction sought with a large enough effect; inconclusive = small, poorly fitted or top-dose-only effect, or another doubt; inactive = no such curve, though single readings can be large; an effect the other way counts as inactive or inconclusive.

SMILES | HepG2 tox | DRD3 antagonist | TGFb SMAD3 inh | ATXN2 expr inh | S2 tox | D3 ag
CC1(C(=O)NCc2ccco2)Cc2c(-c3ccccc3)ccnc2O1 (configuration not stated) | -37.3% | -58.2* | -25.7% | -17.7% | i | -7.4
O=P(c1ccccc1)(c1ccccc1)C(c1ccco1)N1CCOCC1 (configuration not stated) | -16.0% | -61.3* | 15.2% | -6.6% | i | -28.4
CN(Cc1cnc2nc(N)nc(N)c2n1)c1ccc(C(=O)N[C@H](CCC(=O)O)C(=O)O)cc1 | nt | nt | nt | nt | i | nt
O=C(CCCCCCCCC#CI)Oc1ccccc1 | nt | nt | nt | -13.0% | i | -16.6
O=C(c1ccccc1)N1CCN(CC(O)COC2CCCCC2)CC1 (configuration not stated) | 12.2% | ? | 0.5% | -2.0% | ? | -7.1
CCCCCc1cc(=O)oc2c(C(CCN3CCCC(C)C3)c3ccc(OC)cc3)c(OC)cc(OC)c12 (configuration not stated) | 11.2µM* | ? | ? | ? | nt | -28.6
CCn1nc(-c2ccccc2C)nc2c(=O)n(C)c(=O)nc1-2 | 0.631µM* | nt | 0.891µM* | nt | nt | nt
FC(F)(F)c1nnc(-c2ccccc2)nc1Sc1ccc(Cl)cc1 | -5.4% | -93.1* | 0.0% | 28.2µM* | nt | -9.0
CCOc1ccc(-n2ccnc(SCC(=O)Nc3ccc(OC)cc3OC)c2=O)cc1 | -7.8% | -14.5 | ? | 8.3% | i | -5.9
CC(C)c1ccccc1OCCCN1CCCC1 | 1.4% | -86.6* | 22.2% | nt | nt | -2.3
CC[C@H](C)[C@@H](CO)NC(=O)[C@H]1O[C@@H](n2ccc(=O)[nH]c2=O)[C@H](O)[C@@H]1O | -28.4% | -105.2* | -2.1% | -1.4% | i | -14.5
CN(C)C(CNC(=O)Cc1cccc(C(F)(F)F)c1)c1ccccc1 (configuration not stated) | -17.1% | -2.7 | -19.6% | 8.3% | i | -10.6
C=CC[C@H](CC(=O)N(CCO)Cc1ccccc1)C(=O)N[C@@H](COC(=O)[C@H](CC=C)CC(=O)OC(C)(C)C)Cc1c[nH]c2ccccc12 | -26.0% | 5.1 | ? | ? | ? | 5.5
COc1cc(OC)c(OC)cc1CN1CCN(c2ccccc2OC)CC1 | 16.7% | -66.4* | ? | -11.6% | i | -31.6
COc1cc(NCc2ccc3nc(N)nc(N)c3c2C)cc(OC)c1OC | nt | nt | nt | 3.55µM*! | ? | -11.2
CN(CCO)C(=O)c1cn(C2CCCN(Cc3ccc4ccccc4c3)C2)nn1 (configuration not stated) | nt | nt | nt | nt | i | nt
Cc1ccc(Cn2c(=O)n(-c3cc(C)cc(C)c3)c(=O)c3oc4ccccc4c32)cc1 | -5.4% | nt | 1.1% | nt | nt | -8.8
O=[N+]([O-])c1cccc(/C=N\N=C2c3ccccc3-c3ccccc32)c1O | -16.8% | -73.9* | 26.0% | ? | i | -12.6
Clc1ccccc1OCCCCN1CCCC1 | -2.0% | -85.1* | -25.8% | 2.4% | i | -29.4
CCOC(=O)c1cccc(NS(=O)(=O)c2cc(-c3cnc(C4CC4)o3)ccc2C)c1 | -49.0% | nt | 17.8µM* | -31.6% | ? | -2.6
Cc1ccccc1OCCSc1nc2ccc(NC(=O)c3cccc(F)c3)cc2s1 | -76.1% | nt | ? | -10.4% | ? | -9.3
NC(=O)NC(CC(=O)NCCCc1ccccc1)c1ccc(Cl)cc1 (configuration not stated) | 1.9% | -54.9* | -10.7% | 15.1% | i | -24.2
CCC(=O)N1CCc2cc(S(=O)(=O)NC(C(=O)NCCc3ccc(OC)c(OC)c3)C(C)C)ccc21 (configuration not stated) | -18.2% | nt | -1.2% | 14.5% | i | -14.6
